Assay results taken from PubChem BioAssay (Tox21).
Several values for one entry are separate records, joined by “and”; a condition that tells them apart may be missing. Equal entries are not always repeated. Inconclusive results are not listed. A call without a number means that no potency is given here. Where a structure was tested more than once in an assay, its records may differ in their call. Activity calls are given as the source filed them. Unless noted, calls follow the shape of the full dose curve.

Tests used:
[1] = Nuclear factor erythroid 2-related factor 2/antioxidant responsive element (Nrf2/ARE) small molecule agonists: qHTS cell viability counter screen in human keratinocytes (AID 1919968; active = well fitted curve in the direction sought with a large enough effect in the repeat runs; an effect the other way counts as inactive or inconclusive; also: nearly all actives have a fitted effect of over 55% in size; also: potency is read from the fitted curve at half-maximal effect)
How it was run: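 KeratinoSens cells (HaCaT keratinocytes stably carrying an ARE-luciferase reporter) were seeded at 1,500 cells/well and rested 5 h at 37 C/5% CO2. They were then exposed to compounds in DMSO for 23 h. Viability was read by CellTiter-Fluor fluorescence after 1 h.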

[2] = Nuclear factor erythroid 2-related factor 2/antioxidant responsive element (Nrf2/ARE) small molecule agonists: luciferase reporter gene qHTS assay in human keratinocytes (AID 1919969); also: nearly all actives have a fitted effect of over 35% in size
[3] = molecular target: Gonadotropin-releasing hormone receptor (Homo sapiens) (UniProt P30968); experiment: Human gonadotropin-releasing hormone receptor (GnRHR) small molecule agonists, calcium flux assay in GnRHR-HEK293 cells (AID 1920063); also: nearly all actives have a fitted effect of over 35% in size
How it was run: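 HEK293 cells stably expressing human GnRHR were plated 18 h at 37 °C, loaded with calcium dye 1 h at 37 °C, then given compound in agonist mode; fluorescence (Ex/Em 480/540) read kinetically for 3 min at 1 s intervals.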

[4] = molecular target: KiSS-1 receptor (Homo sapiens) (UniProt Q969F8); experiment: Human kisspeptin (KISS1R) small molecule agonists, calcium flux assay in KISS1R-HEK293 cells (AID 1920064; active = well fitted curve in the direction sought with a large enough effect in the repeat runs; an effect the other way counts as inactive or inconclusive)
How it was run: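 HEK293 cells stably expressing human KISS1R were plated 18 h at 37 °C, loaded with calcium dye for 1 h at 37 °C, then given compound by pin tool. Fluorescence (Ex/Em 480/540) was read kinetically for 3 min.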

[5] = G protein-coupled receptor (GPCR) small molecule agonists, calcium flux assay: HEK293 wild type cell line counter screen (AID 1920065)
How it was run: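 Cells were plated and cultured 18 h at 37 C/5% CO2, then loaded with calcium dye for 1 h at 37 C. Compounds in DMSO were pin-transferred in agonist mode, and fluorescence (Ex/Em 480/540) was read kinetically for 3 min at 1 s intervals.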

[6] = p53 small molecule agonists, cell-based qHTS assay with human liver microsomes (AID 1963577);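 also: p53 response element beta-lactamase reporter cells with liver microsomes plus NADPH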
How it was run: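 Reporter activation was measured by LiveBLAzer fluorescence intensity in p53RE-bla cells, which had been exposed to compounds for 16 h at 37 C alongside 0.5 mg/mL human liver microsomes and 0.5 mg/mL NADPH (final concentrations).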

[7] = p53 small molecule agonists, cell-based qHTS assay with rat liver microsomes (AID 1963578)
How it was run: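 Compound in DMSO added to p53RE-bla cells 5 h post-plating; rat microsomes/NADPH 0.5 mg/mL final; 16 h, 37 C; LiveBLAzer 2 h RT.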

[8] = p53 small molecule agonists, cell-based qHTS assay with human liver microsomes: qHTS cell viability counter screen (AID 1963579); also: nearly all actives have a fitted effect of over 45% in size; also: potency is read from the fitted curve at half-maximal effect
How it was run: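 HLM-supplemented (0.5 mg/mL final) and NADPH-supplemented (0.5 mg/mL final) p53RE-bla cultures, 4,000 cells per well, were dosed with compounds in DMSO for 16 h at 37 C; luminescent ATP detection (CellTiter-Glo, 30 min, room temperature) quantified surviving cells.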

[9] = p53 small molecule agonists, cell-based qHTS assay with rat liver microsomes: qHTS cell viability counter screen (AID 1963580); also: nearly all actives have a fitted effect of over 45% in size; also: potency is read from the fitted curve at half-maximal effect
How it was run: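 p53RE-bla HCT-116 cells were exposed 16 h at 37 C to compounds with rat liver microsomes (0.5 mg/mL) and NADPH (0.5 mg/mL). Viability was measured in the same wells as ATP content by CellTiter-Glo luminescence.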

[10] = p53 small molecule agonists, cell-based qHTS assay: qHTS cell viability counter screen (AID 1963581); also: nearly all actives have a fitted effect of over 45% in size; also: potency is read from the fitted curve at half-maximal effect
How it was run: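 p53RE-bla HCT-116 cells were exposed to compounds for 16 h at 37 C; after the beta-lactamase FRET read in the same wells, CellTiter-Glo was added and luminescence (intracellular ATP) read after 30 min at room temperature.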

[11] = p53 small molecule agonists, cell-based qHTS assay (AID 1963582; active = well fitted activation curve with a large enough effect in the signal ratio in the repeat runs, not every such curve was filed as active; the % refers to the signal ratio)
How it was run: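 p53RE-bla beta-lactamase reporter cells rested 5 h at 37 C/5% CO2, then received compounds in DMSO by pin transfer and were incubated 16 h at 37 C. LiveBLAzer B/G FRET substrate was loaded for 2 h at room temperature before fluorescence reading.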

[12] = molecular target: 5-hydroxytryptamine receptor 2A (Homo sapiens) (UniProt P28223); experiment: 5-hydroxytryptamine receptor 2A (HTR2A) small molecule antagonists, cell-based qHTS assay (AID 1963586); also: nearly all actives have a fitted effect of over 45% in size
How it was run: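 Antagonist-mode intracellular calcium assay: DOI (4 nM) added after 5 min compound pre-incubation at room temperature to dye-loaded HTR2A-CHO cells. Fluorescence followed for 3 min, sampled every second.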

[13] = molecular target: Muscarinic acetylcholine receptor M1 (Homo sapiens) (UniProt P11229); experiment: Cholinergic receptor muscarinic 1 (CHRM1) small molecule agonists, cell-based qHTS assay (AID 1963589); also: nearly all actives have a fitted effect of over 35% in size
How it was run: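 CHO cells stably expressing human CHRM1, seeded 18 h at 37 C/5% CO2, dye-loaded 1 h at 37 C, then given compound in agonist mode; intracellular calcium fluorescence read kinetically at 1 s intervals. Fifteen concentrations, three independent runs.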

[14] = cAMP Responsive Elements (CRE) small molecule agonists, cell-based qHTS assay (AID 1963590)
How it was run: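 CRE-bla HEK 293T cells in DMEM with 10% dialyzed FBS, NEAA, pyruvate and 25 mM HEPES were plated 18 h at 37 C/5% CO2, then exposed to compounds in DMSO for 3 h before LiveBLAzer B/G FRET substrate addition.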

[15] = cAMP Responsive Elements (CRE) small molecule antagonists, cell-based qHTS assay (AID 1963591; active = well fitted inhibition curve with a large enough effect in the signal ratio in the repeat runs, not every such curve was filed as active; the % refers to the signal ratio)
How it was run: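 CRE-bla HEK293T cells were plated 18 h at 37 °C/5% CO2, pinned with compound in DMSO, then stimulated with NKH477 at 0.25 uM final for 3 h. LiveBLAzer B/G FRET substrate was added and plates incubated 2 h at room temperature.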

[16] = molecular target: Beta-2 adrenergic receptor (Homo sapiens) (UniProt P07550); experiment: Adrenergic beta2 receptor (ADRB2) small molecule antagonists, cell-based qHTS assay (AID 1963592); also: series mostly up to about 92 µM; nearly all actives have a fitted effect of over 50% in size
How it was run: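 Cells (CHO, stable ADRB2 overexpression) incubated 18-20hr at 37C; compounds added from DMSO; agonist mix (1nM isoproterenol, 100uM IBMX, 25uM Ro-20-1724) added; 0.5hr RT; d2-cAMP and anti-cAMP-cryptate added; 1hr RT; 665/615 nm read.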

[17] = molecular target: Beta-2 adrenergic receptor (Homo sapiens) (UniProt P07550); experiment: Adrenergic beta2 receptor (ADRB2) small molecule agonists, cell-based qHTS assay (AID 1963593);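 also: CHO cells stably overexpressing human ADRB2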
How it was run: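 CHO cells stably over-expressing ADRB2 were plated overnight at 37C, then dosed with compounds plus a stimulation mix containing 100uM IBMX and 25uM Ro-20-1724 for 0.5hr at room temperature. cAMP was measured by HTRF competition, 1hr.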

[18] = molecular target: D(2) dopamine receptor (Homo sapiens) (UniProt P14416); experiment: Dopamine D2 receptor (DRD2) small molecule agonists, cell-based qHTS assay (AID 1963594); also: nearly all actives have a fitted effect of over 35% in size
How it was run: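 HEK293 cells stably expressing human DRD2, pre-treated with PDE inhibitor Ro20-1724 (0.1 mM final) and compound 10 min at room temperature, then stimulated with NKH477 (200nM […]) for 30 min. cAMP read by HTRF (665/620 nm).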

[19] = molecular target: D(2) dopamine receptor (Homo sapiens) (UniProt P14416); experiment: Dopamine D2 receptor (DRD2) small molecule antagonists, cell-based qHTS assay (AID 1963595; active = well fitted inhibition curve with a large enough effect in the signal ratio in the repeat runs, with a control signal flat; the % refers to the signal ratio)
How it was run: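 Human DRD2 antagonist qHTS measuring cAMP by HTRF. The cells are exposed to compound for 10 min, then to NKH477 (200 nM) and quinpirole (12 nM) for 30 min at RT, with Ro20-1724 (0.1 mM) present throughout.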

[20] = molecular target: Muscarinic acetylcholine receptor M1 (Homo sapiens) (UniProt P11229); experiment: Cholinergic receptor muscarinic 1 (CHRM1) small molecule antagonists, cell-based qHTS assay (AID 1963588); also: nearly all actives have a fitted effect of over 40% in size
How it was run: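 CHRM1-CHO calcium-flux assay, antagonist mode. Cells were seeded 18 h, dye-loaded 1 h at 37 C and given compound for 5 min at RT, then acetylcholine was added at 50nM. FDSS fluorescence was read 3 min; 15 concentrations, three runs.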

Sequence of Beta-2 adrenergic receptor (Homo sapiens) (P07550 whole entry, looked up): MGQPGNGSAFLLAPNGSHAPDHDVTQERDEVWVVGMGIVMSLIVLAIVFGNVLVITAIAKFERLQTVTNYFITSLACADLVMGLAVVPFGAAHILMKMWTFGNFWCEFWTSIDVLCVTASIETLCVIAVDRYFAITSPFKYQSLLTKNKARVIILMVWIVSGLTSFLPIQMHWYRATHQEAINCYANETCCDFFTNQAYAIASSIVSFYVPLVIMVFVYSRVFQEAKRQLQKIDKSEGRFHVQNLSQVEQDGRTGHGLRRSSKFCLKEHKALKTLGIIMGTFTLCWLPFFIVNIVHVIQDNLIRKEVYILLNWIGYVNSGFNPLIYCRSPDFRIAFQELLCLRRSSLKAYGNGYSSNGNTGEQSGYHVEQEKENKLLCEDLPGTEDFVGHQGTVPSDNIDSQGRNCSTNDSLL
Sequence of D(2) dopamine receptor (Homo sapiens) (P14416 whole entry, looked up): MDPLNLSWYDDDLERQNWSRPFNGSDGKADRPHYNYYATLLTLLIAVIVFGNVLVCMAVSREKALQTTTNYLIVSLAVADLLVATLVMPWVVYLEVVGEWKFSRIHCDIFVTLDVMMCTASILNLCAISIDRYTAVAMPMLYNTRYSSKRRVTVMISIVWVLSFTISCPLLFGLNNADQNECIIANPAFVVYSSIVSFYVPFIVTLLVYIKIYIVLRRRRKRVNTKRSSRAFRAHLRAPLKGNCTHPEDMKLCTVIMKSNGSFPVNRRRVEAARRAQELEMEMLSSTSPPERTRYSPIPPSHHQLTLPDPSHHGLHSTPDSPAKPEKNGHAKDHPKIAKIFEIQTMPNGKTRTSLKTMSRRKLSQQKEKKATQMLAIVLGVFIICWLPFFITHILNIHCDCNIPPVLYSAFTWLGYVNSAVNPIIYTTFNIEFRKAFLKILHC
Sequence of 5-hydroxytryptamine receptor 2A (Homo sapiens) (P28223 whole entry, looked up): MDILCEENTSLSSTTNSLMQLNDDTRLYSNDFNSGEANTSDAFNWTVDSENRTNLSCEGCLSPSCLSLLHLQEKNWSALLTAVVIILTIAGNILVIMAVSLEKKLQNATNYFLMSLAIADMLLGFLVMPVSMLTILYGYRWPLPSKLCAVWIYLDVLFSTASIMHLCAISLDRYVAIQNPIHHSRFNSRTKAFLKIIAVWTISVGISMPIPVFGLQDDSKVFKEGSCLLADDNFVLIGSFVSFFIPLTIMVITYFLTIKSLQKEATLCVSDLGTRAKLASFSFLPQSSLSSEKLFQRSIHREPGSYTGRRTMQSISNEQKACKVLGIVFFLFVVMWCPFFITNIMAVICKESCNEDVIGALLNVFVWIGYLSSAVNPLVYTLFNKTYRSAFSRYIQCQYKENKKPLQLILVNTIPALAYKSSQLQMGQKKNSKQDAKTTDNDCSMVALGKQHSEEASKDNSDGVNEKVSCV
Sequence of Gonadotropin-releasing hormone receptor (Homo sapiens) (P30968 whole entry, looked up): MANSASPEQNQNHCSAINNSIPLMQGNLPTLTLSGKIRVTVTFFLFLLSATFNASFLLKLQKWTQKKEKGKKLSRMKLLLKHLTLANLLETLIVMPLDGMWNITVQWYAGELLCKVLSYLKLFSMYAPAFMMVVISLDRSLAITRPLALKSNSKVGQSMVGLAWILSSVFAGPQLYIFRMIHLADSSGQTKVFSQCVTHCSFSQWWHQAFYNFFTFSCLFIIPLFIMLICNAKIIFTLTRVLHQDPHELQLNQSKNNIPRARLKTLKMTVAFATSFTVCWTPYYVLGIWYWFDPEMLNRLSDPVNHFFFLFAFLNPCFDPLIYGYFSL
Sequence of KiSS-1 receptor (Homo sapiens) (Q969F8 whole entry, looked up): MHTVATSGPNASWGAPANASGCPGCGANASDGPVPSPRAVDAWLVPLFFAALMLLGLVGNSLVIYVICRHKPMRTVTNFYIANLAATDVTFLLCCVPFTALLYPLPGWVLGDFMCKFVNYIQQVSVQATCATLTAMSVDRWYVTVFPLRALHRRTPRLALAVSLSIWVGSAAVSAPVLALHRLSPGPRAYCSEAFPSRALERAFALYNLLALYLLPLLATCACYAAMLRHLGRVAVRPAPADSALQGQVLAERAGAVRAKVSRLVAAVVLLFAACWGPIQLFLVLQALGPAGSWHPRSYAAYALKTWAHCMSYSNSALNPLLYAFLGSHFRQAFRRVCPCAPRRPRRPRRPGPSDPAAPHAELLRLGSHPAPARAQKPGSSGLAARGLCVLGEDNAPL
Sequence of Muscarinic acetylcholine receptor M1 (Homo sapiens) (P11229 whole entry, looked up): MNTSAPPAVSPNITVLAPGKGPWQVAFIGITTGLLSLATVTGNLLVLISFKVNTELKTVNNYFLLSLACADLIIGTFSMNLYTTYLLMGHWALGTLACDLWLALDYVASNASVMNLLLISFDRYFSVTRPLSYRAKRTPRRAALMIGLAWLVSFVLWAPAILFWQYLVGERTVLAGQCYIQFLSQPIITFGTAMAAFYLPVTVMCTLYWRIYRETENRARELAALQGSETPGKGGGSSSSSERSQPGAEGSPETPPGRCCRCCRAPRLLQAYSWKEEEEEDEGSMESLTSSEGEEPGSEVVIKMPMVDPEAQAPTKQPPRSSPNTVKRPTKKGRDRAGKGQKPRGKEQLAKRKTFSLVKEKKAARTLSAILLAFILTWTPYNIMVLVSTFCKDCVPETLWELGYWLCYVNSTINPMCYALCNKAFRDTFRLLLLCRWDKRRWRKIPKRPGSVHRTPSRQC

For `C#CCN(C)Cc1ccccc1`, the Potency [1] was “inactive”, the Potency [2] was “inactive” and the Potency [3] was “inactive”. The Potency [4] was “inactive”, the Potency [5] was “inactive” and the Potency [6] was “inactive”. The Potency [7] was “inactive”, the Potency [8] was “inactive” and the Potency [9] was “inactive”. For the same molecule, the Potency [10] was “inactive”, the Potency [11] was “inactive” and the Potency [12] was “inactive”. For the same molecule, the Potency [13] was “inactive”, the Potency [14] was “inactive” and the Potency [15] was “inactive”. For the same molecule, the Potency [16] was “inactive”, the Potency [17] was “inactive” and the Potency [18] was “inactive”. The Potency [19] was “inactive”.

With `O=C(O)c1ccc(O)cc1` the Potency [1] was “inactive”, the Potency [2] was “inactive” and the Potency [3] was “inactive”. For the same molecule, the Potency [4] was “inactive”, the Potency [5] was “inactive” and the Potency [6] was “inactive”. The Potency [7] was “inactive”, the Potency [8] was “inactive” and the Potency [9] was “inactive”. For the same molecule, the Potency [10] was “inactive”, the Potency [11] was “inactive” and the Potency [20] was “inactive”. For the same molecule, the Potency [13] was “inactive”, the Potency [14] was “inactive” and the Potency [16] was “inactive”. The Potency [17] was “inactive”, the Potency [18] was “inactive” and the Potency [19] was “inactive”.

In the case of `CN(C)Cc1cc(CN(C)C)c(O)c(CN(C)C)c1`, the Potency [1] is reported as “inactive”, the Potency [2] is reported as “inactive” and the Potency [3] is reported as “inactive”. For the same molecule, the Potency [4] was “inactive”, the Potency [5] was “inactive” and the Potency [6] was “inactive”. For the same molecule, the Potency [7] was “inactive”, the Potency [8] was “inactive” and the Potency [9] was “inactive”. The Potency [10] was “inactive”, the Potency [11] was “inactive” and the Potency [12] was “inactive”. For the same molecule, the Potency [20] was “inactive”, the Potency [13] was “inactive” and the Potency [14] was “inactive”. The Potency [15] was “inactive”, the Potency [16] was “inactive” and the Potency [18] was “inactive”. For the same molecule, the Potency [19] was “inactive”.

With `CC(C)OC(=O)COc1ccc(Cl)cc1Cl` the Potency [1] was “inactive”, the Potency [2] was “inactive” and the Potency [3] was “inactive”. For the same molecule, the Potency [4] was “inactive”, the Potency [5] was “inactive” and the Potency [6] was “inactive”. The Potency [7] was “inactive”, the Potency [8] was “inactive” and the Potency [9] was “inactive”. The Potency [10] was “inactive”, the Potency [11] was “inactive” and the Potency [12] was “inactive”. For the same molecule, the Potency [20] was “inactive”, the Potency [13] was “inactive” and the Potency [15] was “inactive”. For the same molecule, the Potency [16] was “inactive”, the Potency [18] was “inactive” and the Potency [19] was “inactive”.

For `COC(=O)C(C)Oc1ccc(Oc2ncc(C(F)(F)F)cc2Cl)cc1` (configuration not stated), the Potency [1] was “inactive”, the Potency [2] was “inactive” and the Potency [3] was “inactive”. For the same molecule, the Potency [4] was “inactive”, the Potency [5] was “inactive” and the Potency [6] was “inactive”. For the same molecule, the Potency [7] was “inactive”, the Potency [8] was “inactive” and the Potency [9] was “inactive”. The Potency [10] was “inactive”, the Potency [11] was “inactive” and the Potency [12] was “inactive”. The Potency [13] was “inactive”, the Potency [14] was “inactive” and the Potency [16] was “inactive”. For the same molecule, the Potency [19] was “inactive”.

In the case of `CC12CCC(CC1)C(C)(C)O2`, the Potency [1] is reported as “inactive”, the Potency [2] is reported as “inactive” and the Potency [3] is reported as “inactive”. For the same molecule, the Potency [4] was “inactive”, the Potency [5] was “inactive” and the Potency [6] was “inactive”. For the same molecule, the Potency [7] was “inactive”, the Potency [8] was “inactive” and the Potency [9] was “inactive”. The Potency [10] was “inactive”, the Potency [11] was “inactive” and the Potency [14] was “inactive”. The Potency [15] was “inactive”, the Potency [16] was “inactive” and the Potency [17] was “inactive”. For the same molecule, the Potency [18] was “inactive” and the Potency [19] was “inactive”.

For `NC(=NCCCCCCN=C(N)/N=C(\N)Nc1ccc(Cl)cc1)/N=C(\N)Nc1ccc(Cl)cc1`, the Potency [1] was 24.2 µM (active) [middle of 5 runs], the Potency [2] was “inactive” and the Potency [3] was “inactive”. The Potency [4] was “inactive”, the Potency [5] was “inactive” and the Potency [6] was “inactive”. For the same molecule, the Potency [7] was “inactive”, the Potency [8] was 40.4 µM (active) and 28.7 µM (active) and inactive and the Potency [9] was 32.1 µM (active) and 41.5 µM (active) and inactive. The Potency [10] was 45.3 µM (active) and inactive, the Potency [11] was “inactive” and the Potency [13] was “inactive”. The Potency [14] was “inactive”, the Potency [15] was “inactive” and the Potency [18] was “inactive”.
